SMILES strings stand for the structures. Among all 39,000 compounds or so, about 3,300 (8.5%) were called active. This is one part of a sample in which actives are shown more often than they occur.

This test concerns HepG2. In words: cytotoxicity call (relative viability < 0.9). Conditions: 10 µM.
On to `C[C@@H]1CN([C@@H](C)CO)C(=O)Cc2cc(NC(=O)CCN3CCOCC3)ccc2O[C@H]1CN(C)S(=O)(=O)c1cn(C)cn1`, for which the cytotoxicity call is “inactive”. Consider `C[C@H](CO)N1C[C@H](C)[C@@H](CN(C)Cc2ccc(-c3ccccc3)cc2)Oc2c(NC(=O)C3CCOCC3)cccc2C1=O`, for which the cytotoxicity call was “inactive”.

With `COc1c(-c2ccccc2)oc2c(ccc3ccoc32)c1=O`, the cytotoxicity call is “inactive”. The result for `COc1ccc2cc1Oc1ccc(cc1)C[C@H]1c3cc(c(OC)cc3CCN1C)Oc1c(OC)c(OC)cc3c1[C@H](C2)N(C)CC3` reads “active”; that for `C[C@@H]1CCCCO[C@@H](CN(C)S(=O)(=O)c2cn(C)cn2)[C@H](C)CN([C@H](C)CO)C(=O)c2cc(NS(C)(=O)=O)ccc2O1`, “inactive”; that for `CC1NC(=O)C2CCCN2C(=O)C(CC(N)=O)NC(=O)C2CSSCC(N)C(=O)NC3CSSCC(NC1=O)C(=O)NC(C(C)O)C(=O)NCC(=O)NC(C(=O)NC(Cc1ccc(O)cc1)C(=O)O)CSSCC(NC(=O)C(Cc1ccc(O)cc1)NC(=O)C(CCC(=O)O)NC3=O)C(=O)N2` (stereo unspecified), “inactive”.

As for `Cc1ccc(S(=O)(=O)N(C)C[C@@H]2OCCCC[C@@H](C)Oc3ccc(NS(=O)(=O)c4ccc(F)cc4)cc3C(=O)N([C@@H](C)CO)C[C@@H]2C)cc1`, the cytotoxicity call was “inactive”. Then `COc1ccc(NC(=O)Nc2ccc3c(c2)C(=O)N([C@@H](C)CO)C[C@H](C)[C@H](CN(C)C(=O)C2CCCCC2)OCCCC[C@@H](C)O3)cc1`, with “inactive”; and `C[C@@H](N)c1nc2c(s1)CCCC2`, with “inactive”. As for `COc1ccc(CN(C)C[C@H]2OCCCC[C@H](C)Oc3ccc(NC(=O)Nc4ccc5c(c4)OCO5)cc3C(=O)N([C@H](C)CO)C[C@@H]2C)cc1`, the cytotoxicity call is “inactive”. Then `COc1ccc(NC(=O)N(C)C[C@H]2Oc3c(NC(=O)c4ccc(-c5nccs5)cc4)cccc3C(=O)N([C@H](C)CO)C[C@H]2C)cc1`, with “inactive”; and `CCNC(=O)[C@H]1[C@H](CO)[C@H]2Cn3c(ccc(-c4cccc(OC)c4)c3=O)[C@H]2N1S(C)(=O)=O`, with “inactive”; and `COc1cc2c(cc1OC)-c1cc3ccc(OC)c(OC)c3c[n+]1CC2.[Cl-]`, with “inactive”. Consider `C[C@@H]1CN([C@H](C)CO)C(=O)Cc2cc(NC(=O)Nc3ccc(C(F)(F)F)cc3)ccc2O[C@@H]1CN(C)Cc1ccc2c(c1)OCO2`, for which the cytotoxicity call is “active”.

As for `C[C@@H]1CCCCO[C@@H](CN(C)S(=O)(=O)c2ccc(Cl)cc2)[C@H](C)CN([C@H](C)CO)C(=O)c2cc(NC(=O)Cc3ccccc3)ccc2O1`, the cytotoxicity call was “active”. The result for `C[C@@H]1CCCCO[C@@H](CN(C)Cc2ccc(C(=O)Nc3ccccc3N)cc2)[C@@H](C)CN([C@H](C)CO)C(=O)c2cc(NC(=O)c3ccccc3)ccc2O1` reads “active”. The result for `COc1ccc(S(=O)(=O)Nc2ccc3c(c2)C(=O)N([C@@H](C)CO)C[C@@H](C)[C@@H](CN(C)Cc2ccc(-c4ccccc4)cc2)O3)cc1` reads “active”; that for `CC(C)(C)C1CCC(OC[C@@H](O)CN2CCC(CN3C(=O)c4cccc5cccc(c45)C3=O)CC2)CC1` (stereo partly specified), “active”. The result for `O=C(C[C@H]1CC[C@H](NC(=O)c2cccnc2)[C@H](CO)O1)NCCN1CCCCC1` reads “inactive”. Regarding `COc1ccc(NC(=O)Nc2cccc3c2O[C@H](CN(C)Cc2ccc(C(=O)Nc4ccccc4N)cc2)[C@@H](C)CN([C@@H](C)CO)C3=O)cc1`, the cytotoxicity call was “inactive”. The result for `C[C@@H]1CCCCO[C@H](CN(C)CC2CC2)[C@H](C)CN([C@@H](C)CO)C(=O)c2cc(NS(=O)(=O)c3cn(C)cn3)ccc2O1` reads “inactive”. With `O=C(/C=C/c1ccc(O)c(O)c1)O[C@@H]1C[C@](O)(C(=O)O)C[C@@H](OC(=O)/C=C/c2ccc(O)c(O)c2)[C@H]1OC(=O)/C=C/c1ccc(O)c(O)c1`, the cytotoxicity call was “inactive”.

On to `C[C@@H]1CCCCO[C@H](CN(C)C(=O)Nc2ccc(C(F)(F)F)cc2)[C@H](C)CN([C@H](C)CO)C(=O)c2cc(NS(=O)(=O)c3cn(C)cn3)ccc2O1`, for which the cytotoxicity call was “inactive”. Take `CC(C)(C)[S@@](=O)N1Cc2cc(C(=O)N3CCc4ccccc4C3)nc(-c3cccc(-c4cccnc4)c3)c2[C@H]1CCO`: the cytotoxicity call is “inactive”.

Turning to `C[C@@H]1CCCCO[C@H](CN(C)Cc2ccc3c(c2)OCO3)[C@@H](C)CN([C@@H](C)CO)C(=O)c2cc(NC(=O)Nc3ccc(F)cc3)ccc2O1`, the cytotoxicity call is “active”. As for `Cc1ccc(S(=O)(=O)N(C)C[C@@H]2Oc3c(NC(=O)c4cc(C)nn4C)cccc3C(=O)N([C@@H](C)CO)C[C@@H]2C)cc1`, the cytotoxicity call is “inactive”.

Take `CC(C)CC#Cc1ccc2c(c1)O[C@@H](CN(C)CC1CCOCC1)[C@H](C)CN([C@@H](C)CO)S2(=O)=O`: the cytotoxicity call is “active”. The result for `O=C(c1ccco1)N1CCNCC1` reads “inactive”; that for `C[C@H](CO)N1C[C@H](C)[C@H](CN(C)Cc2ccc3c(c2)OCO3)Oc2ccc(NC(=O)C3CC3)cc2CC1=O`, “inactive”; that for `CC(C)NC(=O)Nc1ccc2c(c1)C(=O)N([C@H](C)CO)C[C@@H](C)[C@H](CN(C)S(=O)(=O)c1ccccc1)O2`, “inactive”. As for `CO[C@H](CN(C)S(=O)(=O)c1cn(C)cn1)[C@H](C)CN(C(=O)Nc1ccc(C(F)(F)F)cc1)[C@@H](C)CO`, the cytotoxicity call was “inactive”. Then `C=C1c2cccc(O)c2C(=O)[C@@H]2C(=O)[C@]3(O)C(=O)[C@@H](C(N)=O)C(=O)[C@@H](N(C)C)[C@@H]3[C@@H](O)[C@H]12`, with “inactive”; and `O=C(O)C=Cc1ccc(Cn2ccnc2)cc1`, with “active”; and `C[C@H](CO)N1C[C@H](C)[C@@H](CN(C)C(=O)Nc2cccc3ccccc23)Oc2ccc(NS(=O)(=O)c3cccs3)cc2C1=O`, with “inactive”. In the case of `Cc1ccc(S(=O)(=O)N2C[C@H](O)COC[C@@H]3O[C@H](CC(=O)NCc4ccc(Cl)c(Cl)c4)CC[C@H]32)cc1`, the cytotoxicity call is “active”.

In the case of `C[C@@H]1CN([C@@H](C)CO)C(=O)c2cc(NC(=O)CCC(F)(F)F)ccc2O[C@@H]1CN(C)Cc1ccc(-c2ccccc2)cc1`, the cytotoxicity call was “inactive”.

Consider `Cc1noc(C)c1S(=O)(=O)Nc1ccc2c(c1)C(=O)N([C@H](C)CO)C[C@@H](C)[C@@H](CN(C)C(=O)Nc1ccc(F)cc1)OCCCC[C@@H](C)O2`, for which the cytotoxicity call is “inactive”. The result for `COc1ccc(S(=O)(=O)N(C)C[C@H]2OCCCC[C@@H](C)Oc3ccc(NC(=O)NC4CCCCC4)cc3C(=O)N([C@@H](C)CO)C[C@H]2C)cc1` reads “active”; that for `CC(C)NC(=O)Nc1ccc2c(c1)CC(=O)N([C@H](C)CO)C[C@@H](C)[C@H](CN(C)S(=O)(=O)c1cn(C)cn1)O2`, “inactive”; that for `C[C@@H]1CCCCO[C@@H](CN(C)C(=O)NC2CCCCC2)[C@H](C)CN([C@@H](C)CO)C(=O)c2cc(NS(=O)(=O)c3ccccc3)ccc2O1`, “active”.

For the compound `Nc1ncn([C@@H]2C[C@H](O)[C@@H](CO)O2)c(=O)n1`, the cytotoxicity call is “inactive”.

On to `C[C@@H]1CN([C@@H](C)CO)C(=O)c2cc(NS(=O)(=O)c3cccs3)ccc2O[C@@H](C)CCCCO[C@H]1CN(C)C(=O)Nc1cccc2ccccc12`, for which the cytotoxicity call is “inactive”.

In the case of `COc1ccc(CNS(=O)(=O)N(C)C)cc1`, the cytotoxicity call is “inactive”. As to `CN1C(=O)c2cc(NC(=O)c3cnccn3)ccc2OC[C@H]2O[C@H](CC(=O)N[C@H]3CCN(Cc4ccccc4)C3)CC[C@@H]21`, the cytotoxicity call is “inactive”.

Turning to `C[C@H]1CN([C@@H](C)CO)C(=O)Cc2cc(NC(=O)Nc3cccc4ccccc34)ccc2O[C@@H]1CN(C)Cc1ccc(Oc2ccccc2)cc1`, the cytotoxicity call was “inactive”. The result for `C[C@@H]1CN([C@@H](C)CO)C(=O)Cc2cc(NC(=O)Nc3ccc(C(F)(F)F)cc3)ccc2O[C@@H]1CN(C)C(=O)NC1CCCCC1` reads “active”.

Turning to `C[C@H]1CCCCO[C@H](CN(C)S(=O)(=O)c2ccc(Cl)cc2)[C@@H](C)CN([C@@H](C)CO)C(=O)c2cc(NC(=O)Cc3ccccc3)ccc2O1`, the cytotoxicity call was “active”. The result for `COc1ccccc1S(=O)(=O)N(C)C[C@@H]1Oc2cc(C#CCC(C)C)ccc2S(=O)(=O)N([C@@H](C)CO)C[C@H]1C` reads “inactive”; that for `COc1ccc(S(=O)(=O)N2C[C@@H](O)COC[C@H]3O[C@@H](CC(=O)NCCN4CCCCC4)CC[C@@H]32)cc1`, “inactive”. On to `CN(C)CCCNC(=O)C[C@@H]1CC[C@H]2[C@H](COc3ccc(NC(=O)c4cccc(F)c4)cc3C(=O)N2C)O1`, for which the cytotoxicity call was “inactive”. On to `Cn1c(CC#N)n[nH]c1=S`, for which the cytotoxicity call is “inactive”. Then `C[C@@H]1CCCCO[C@H](CN(C)Cc2ccccc2)[C@@H](C)CN([C@@H](C)CO)C(=O)c2cc(NC(=O)Nc3ccc(F)cc3)ccc2O1`, with “inactive”; and `Cc1noc(C)c1NC(=O)Nc1ccc2c(c1)C(=O)N([C@H](C)CO)C[C@@H](C)[C@H](CN(C)Cc1ccc(Oc3ccccc3)cc1)O2`, with “inactive”; and `C[C@@H]1CCCCO[C@H](CN(C)C(=O)C2CCCCC2)[C@@H](C)CN([C@H](C)CO)C(=O)c2cc(NC(=O)NC3CCCCC3)ccc2O1`, with “inactive”. Regarding `COc1ccc(S(=O)(=O)N(C)C[C@H]2OCc3cn(nn3)CCCC(=O)N([C@H](C)CO)C[C@@H]2C)cc1`, the cytotoxicity call is “inactive”.

In the case of `CCC(=O)NCc1nn(C)c2c1COCC2`, the cytotoxicity call is “inactive”. Then `COc1ccccc1C(=O)Nc1ccc2c(c1)C(=O)N(C)[C@@H]1CC[C@H](CC(=O)NCCc3ccncc3)O[C@H]1CO2`, with “inactive”; and `C[C@H]1CCCCO[C@H](CN(C)Cc2ccc(Cl)c(Cl)c2)[C@@H](C)CN([C@@H](C)CO)C(=O)c2cc(NC(=O)CCC(F)(F)F)ccc2O1`, with “inactive”; and `C[C@@H]1CCCCO[C@@H](CN(C)Cc2ccc(C(F)(F)F)cc2)[C@H](C)CN([C@@H](C)CO)C(=O)c2cc(NC(=O)CCCN(C)C)ccc2O1`, with “inactive”. With `C[C@@H]1CCCCO[C@H](CN(C)Cc2ccccc2)[C@H](C)CN([C@@H](C)CO)C(=O)c2cc(NC(=O)Nc3ccccc3)ccc2O1`, the cytotoxicity call was “inactive”. Consider `CCCNC(=O)Nc1ccc2c(c1)C(=O)N(C)C[C@@H](OC)[C@@H](C)CN(C(=O)C1CCOCC1)[C@H](C)CO2`, for which the cytotoxicity call was “inactive”.
